Each structure is given as a SMILES string. Records with an inconclusive call do not appear. Calls of active or inactive are those of the source. The call rests on the fitted dose curve; in most records, active means well fitted inhibition curve with a large enough effect; inconclusive means small, poorly fitted or top-dose-only effect; inactive means no such curve, though single readings can be large or run the other way. Residues, ends and D or L forms follow the SMILES beside them. *: point of attachment. Cbz = O=C(OCc1ccccc1)*
Potency means the concentration at half of the fitted maximal effect.

The nature of the experiment: BET inhibitor-based combinations targeting novel dependencies in MECOM-rearranged (r) AML: SET-2 cell line (AID 2202231). Further: nearly all actives have a fitted effect of over 35% in size. The following applies: SET-2 AML cells viability, CellTiter-Glo luminescence, 48 h; viability: hits give low values, series mostly up to about 46 µM. The source says: Ecotropic viral insertion site 1 (EVI1) is located on chromosome 3q26.2 as part of the MECOM (MDS and EVI1 complex) locus. Under normal hematopoiesis, EVI1 is a regulator of hematopoietic stem cell maintenance and self-renewal and EVI1 levels decrease as the cells differentiate. In approximately 5-10% of de novo acute myeloid leukemia (AML) EVI1 is aberrantly expressed, including Chromosomal inv(3)(q21;q26.2) or t(3;3)(q21;q26.2) alterations (MECOM-r) that account for about 50% of AML with EVI1 overexpression 31. AMLs with high levels of EVI1 have a poor prognosis and an overall survival time averaging between 10-14 months. EVI1 overexpression confers resistance in leukemia cells, highlighting the need to develop new targeted therapies for EVI1 overexpressing AMLs.
Here, we performed an unbiased chemical drug screening by evaluating the single agent activity of a collection of 2,480 oncology-focused, approved and investigational drugs (NCATS Mechanism Interrogation Plates, MIPE v5.0) against a panel of seven AML cell lines. These included four MECOM-r cell-lines (AML-191, AML-194, UCSD-AML1 and HNT-34) and three non-MECOM-r AMLs (MV4-11, OCI-AML3 and SET-2). Exploiting the mechanistic redundancy built in the library, we identified target-level sensitivities in MECOM-r AML cells and relative activity as compared to other AML subtypes.
A collection of 2480 mechanistically annotated dugs (MIPE v5.0) was used to screen four 3q26.2 rearranged AML cell lines and three non-3q26.2 rearranged AML cell lines. This library purposely exploits redundancy by including multiple inhibitors of key onco-targets, while simultaneously encompassing mechanistic diversity, targeting more than 800 distinct mechanisms of action. Briefly, cells were seeded in 5 uL of growth media using a Multidrop Combi dispenser into 1536 well white polystyrene tissue culture treated plates (Corning) at a density of 500cells/well. For each cell-line, for each of the 2480 drugs in MIPE v5.0 library, an 11-point dose curve was generated via a 1536 pin-tool. Plates were incubated for 48 hr at standard incubator conditions, covered by a stainless steel gasketed lid to prevent evaporation. Cell viability was determined by luminescence based, Cell Titer Glo assay (Promega). In detail, 3 uL of Cell Titer Glo were added to each well and plates were incubated at room temperature for 15 min with a stainless-steel lid in place. Luminescence readings were taken using a Viewlux (PerkinElmer) with a 2 s exposure time per plate. Compound dose-response curves were normalized to DMSO and empty well controls on each plate. Quantitative drug activity data from dose-response curves was determined utilizing area Under the Curve (AUC) and Z-transformed AUC (Z-AUC, a mean-centering transformation applied to each individual cell-line screened).
On the technique in general: In ATP-based viability assays light output follows the ATP content of the culture.
The term viability denotes a read-out of living cells in per cent, often relative to untreated cells. On to `CCOC(=O)c1ccc(OC(=O)CCCCCN=C(N)N)cc1`, for which the viability was 106% (inactive).

For `Cc1c(F)cc(C(=O)NC2CC2)cc1-c1ccc(C(=O)NCC(C)(C)C)cn1`, the viability is 92.7% (inactive).

On to `O=C(Nc1nc2ccccc2n1CCN1CCOCC1)c1cccc([N+](=O)[O-])c1`, for which the viability was 112% (inactive).

In the case of `Cc1cc(Nc2cc(N3CCN(C)CC3)nc(/C=C/c3ccccc3)n2)n[nH]1`, the Potency is 13.2 µM (active).

With `NCCCCNCCCN`, the Potency was 18.6 µM (active).

On to `C=CC(=O)Nc1cc(Nc2nccc(-c3cn(C)c4ccccc34)n2)c(OC)cc1N(C)CCN(C)C`, for which the Potency was 9.34 µM (active).

Turning to `Cc1cc(C(C)Nc2ccccc2)c2nc(N3CCOCC3)cc(=O)n2c1` (stereo not given), the viability was 91.4% (inactive).

Consider `Cn1cc(C2=C(c3c4n(c5ccccc35)CCC(CN)C4)C(=O)NC2=O)c2ccccc21` (stereo not given), for which the viability was 103% (inactive).

Consider `Cc1ccc(C(=O)c2cc(O)c(O)c([N+](=O)[O-])c2)cc1`, for which the viability is 104% (inactive).

For the compound `COc1cccc2c(NCc3ccccc3)nc(-n3c(N)nc4ccccc43)nc12`, the Potency is 7.42 µM (active).

Turning to `O[C@@H](COc1cccc2ncccc12)CN1CCN(C2c3ccccc3[C@@H]3[C@H](c4ccccc42)C3(F)F)CC1` (stereo not given in full), the Potency is 26.3 µM (active).

For `CCNC(=O)c1cc2c(-c3cc(OCCN4CCCC4)c(Cl)cc3Cl)nc(N)nc2s1`, the Potency is 2.88 µM (active).

In the case of `COc1ccc(CCN2CCN(CCCc3ccccc3)CC2)cc1OC`, the Potency is 18.6 µM (active).

In the case of `N#Cc1cc(NC(=O)Nc2nnc(-c3ccncc3)s2)ccc1-c1cn[nH]c1`, the viability was 111% (inactive).

Turning to `O=C(NCC(=O)N1CC[C@H](NC2CCC(O)(c3ccc(-c4ncccn4)cn3)CC2)C1)c1cccc(C(F)(F)F)c1` (stereo not given in full), the viability was 98.1% (inactive).

For `CC(C)C[C@@H](C=O)NC(=O)[C@H](CC(C)C)NC(=O)[C@H](CC(C)C)NC(=O)OCc1ccccc1` (Cbz-Leu-Leu-Leu-aldehyde), the Potency is 1.48 µM (active).

In the case of `NC(=O)c1ccc2[nH]ccc2c1`, the viability was 107% (inactive).

With `Cc1cnc(Nc2ccc(F)cc2Cl)nc1-c1c[nH]c(C(=O)N[C@H](CO)c2cccc(Cl)c2)c1`, the Potency was 23.5 µM (active).

`COc1ccc([C@@H]2Sc3ccccc3N(CCN(C)C)C(=O)[C@@H]2OC(C)=O)cc1`: the viability is 101% (inactive).

Take `NS(=O)(=O)OC[C@@H]1C[C@@H](n2ccc3c(N[C@H]4CCc5ccccc54)ncnc32)C[C@@H]1O`: the Potency is 0.525 µM (active).

Take `O=P(O)(O)C(O)(Cn1ccnc1)P(=O)(O)O`: the viability is 112% (inactive).

In the case of `Cc1cc(C2CCCCC2)n(O)c(=O)c1`, the Potency was 18.6 µM (active).

Take `COc1ccc(C(=O)CC(=O)c2ccc(C(C)(C)C)cc2)cc1`: the viability is 107% (inactive).

Take `Cc1cnc(C(=O)NCCc2ccc(S(=O)(=O)NC(=O)NC3CCCCC3)cc2)cn1`: the viability was 105% (inactive).

`CCc1cccc2c3c([nH]c12)[C@@](CC)(CC(=O)O)OCC3`: the viability is 112% (inactive).

For the compound `Cc1ncc(NC(=O)c2ccc(CN3CCN(C)CC3)c(C(F)(F)F)c2)cc1Nc1nccc(-c2cccnc2)n1`, the Potency was 23.5 µM (active).

For the compound `C[C@@H](Oc1cc(-c2cnn(C3CCNCC3)c2)cnc1N)c1c(Cl)ccc(F)c1Cl`, the Potency is 10.5 µM (active).

With `CCN(CC)CCNC(=O)c1ccc2nc(-c3ccccc3)c(-c3ccc(CN4CCC(n5c(=O)[nH]c6ccccc65)CC4)cc3)nc2c1`, the Potency is 8.33 µM (active).

With `CC1(C)CCC(C)(C)c2cc(NC(=O)c3ccc(C(=O)O)cc3)ccc21`, the viability is 80.9% (inactive).

For the compound `CN1C2CCC1CC(OC(=O)C(CO)c1ccccc1)C2` (stereo not given), the viability was 89.7% (inactive).

Regarding `CC(=O)O[C@]1(C(C)=O)CC[C@H]2[C@@H]3C=C(C)C4=CC(=O)CC[C@]4(C)[C@H]3CC[C@@]21C`, the viability is 110% (inactive).

Consider `COc1ccc2c(c1)c(CC(=O)O)c(C)n2C(=O)c1ccc(Cl)cc1`, for which the viability was 114% (inactive).

Regarding `C[C@]1(c2nc3c(C(N)=O)cccc3[nH]2)CCCN1`, the viability was 113% (inactive).

With `O=C(O)CCNc1cc(N2CCc3ccccc3CC2)nc(-c2ccccn2)n1`, the viability is 103% (inactive).

`CC(C)(C)OC(=O)N[C@H]1CCCCCC=C[C@@H]2C[C@@]2(C(=O)NS(=O)(=O)C2CC2)NC(=O)[C@@H]2C[C@@H](OC(=O)N3Cc4cccc(F)c4C3)CN2C1=O`: the viability was 102% (inactive).

As to `CS(=O)(=O)c1cccc(CNc2nc(Nc3ccc4c(c3)CCC(=O)N4)ncc2C(F)(F)F)c1`, the Potency was 16.6 µM (active).

In the case of `C[C@]12CC[C@@H]3c4ccc(O)cc4CC[C@H]3[C@H]1[C@@H](O)[C@@H](O)[C@H]2O`, the viability is 104% (inactive).

As for `CC(=O)SCC(Cc1ccccc1)C(=O)NCC(=O)OCc1ccccc1` (stereo not given), the viability is 105% (inactive).

Take `CNC(=O)c1ccc2cc(C3(O)CCn4cncc43)ccc2c1` (stereo not given): the viability was 115% (inactive).

For the compound `O=C(NCCCNC(=O)c1ccc[nH]c1=O)c1cc(-c2ccccc2)on1`, the Potency is 13.2 µM (active).
